# Test results as given in PubChem BioAssay AID504883 (The Scripps Research Institute Molecular Screening Center, 2011).
# The source made the active and inactive calls.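 Rule for the calls: active = EC50 at or below 10 µM; inactive = EC50 above 10 µM.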
# Assay: FP signal increase by Cy5-IP20 peptide alone, dose response, artefact control for PKA-R1A complex activator project, biochemical, fluorescence polarization, 1536-well HTS (AID 504883)
# Conditions: fluorescence polarization artifact counterscreen
row,SMILES,EC50
1,CCCC(=O)Nc1ncnc2c1ncn2[C@@H]1O[C@@H]2COP(=O)(O)O[C@H]2[C@H]1OC(=O)CCC,> 114 µM (inactive)
2,CCCC(=O)Nc1ncnc2c1ncn2[C@@H]1O[C@@H]2OP(=O)(O)OC[C@H]2[C@H]1OC(=O)CCC,> 114 µM (inactive)
3,Nc1ncnc2c1nc(Sc1ccc(Cl)cc1)n2[C@@H]1O[C@@H]2COP(=O)(O)O[C@H]2[C@H]1O,> 114 µM (inactive)
4,Nc1nc2c(nc(Br)n2[C@@H]2O[C@@H]3COP(=O)(O)O[C@H]3[C@H]2O)c(=O)[nH]1,> 114 µM (inactive)
5,Nc1ncnc2c1nc(Br)n2[C@@H]1O[C@@H]2COP(=O)(O)O[C@H]2[C@H]1O,> 114 µM (inactive)
6,CCOP1(=O)OCC2OC(n3cnc4c(N)ncnc43)C(O)C2O1 (stereo unspecified),> 114 µM (inactive)
